According to PubChem BioAssay (NCATS):
Values joined by “and” are separate entries in the source; they are usually repeats but may differ in a detail not shown here. Equal entries are not always repeated. Results filed as inconclusive are left out. Entries that show only a call come without a potency. Active and inactive are the calls of the source. Unless noted, calls follow the shape of the dose curve; as a rule, active = well fitted curve in the direction sought with a large enough effect; inconclusive = small, poorly fitted or top-dose-only effect, or another doubt; inactive = no such curve, though single readings can be large; an effect the other way counts as inactive or inconclusive.

Columns and labels:
[1] = target: Cytochrome P450 3A4 (Homo sapiens) (UniProt P08684); experiment: qHTS Assay for Inhibitors and Substrates of Cytochrome P450 3A4 (AID 884); also: nearly all actives have a fitted effect of over 50% in size; also: potency is read from the fitted curve at half-maximal effect
Procedure, shortened: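 20 nM human CYP3A4 with 25 uM Luciferin-PPXE (at KM) in 200 mM KPO4, preincubated 10 min with compound; NADPH regeneration started a 60 min RT reaction. Luciferin detected by luminescence, normalized to 57 uM ketoconazole as full inhibition.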

[2] = Confirmation and Secondary Assay for Modulators of Hemoglobin Beta Chain Splicing at IVS2 654 locus (AID 910);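 also: HeLa cells stably carrying EGFP split by mutant beta-globin IVS2-654 intron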
Procedure, shortened: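 Readout: per-well total peak green fluorescence (488 nm ex, 500–520 nm em) from objects 5–250 µm, reflecting correct splicing of an EGFP-654 reporter. Compounds were applied for 2 days at 37 °C to overnight-plated HeLa EGFP-654 cells; controls were DMSO and 500 nM IVS2-654 PNA.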

[3] = Confirmation and Secondary Assay for Modulators of Hemoglobin Beta Chain Splicing at IVS2 705 locus (AID 930);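 also: HeLa cells stably expressing the EGFP-705 splicing reporter; GFP fluorescence per well restored by corrected splicing of the IVS2-705 intron in EGFP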
Procedure, shortened: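 HeLa cells stably carrying EGFP interrupted by mutant beta-globin intron 2 (IVS2-705) treated 2 days at 37C with compound; 500 nM antisense PNA as control. Correct splicing read as total peak GFP intensity per well by laser-scanning cytometry.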

[4] = qHTS Assay for Lipid Storage Modulators (AID 1519; calls by dose curve); details: Drosophila S3 cells, BODIPY lipid droplet/cell ratio, laser cytometry, cells loaded with oleic acid; for activity change, negative = inhibition: at 57.5 µM (top of the series)
Procedure, shortened: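 Cells seeded at 5,000 per well were treated with compounds over a concentration series and loaded with oleic acid (400 uM, as added). Lipid droplet fluorescence (488 nm excitation, 500-530 nm channel) was read by laser-scanning cytometry and normalized to 20 uM Triacsin C.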

[5] = target: Ubiquitin carboxyl-terminal hydrolase 1 (Homo sapiens) (UniProt O94782); experiment: Inhibitors of USP1/UAF1: Pilot qHTS (AID 504865);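 also: rhodamine fluorescence freed from ubiquitin-rhodamine substrate followed over time; top concentration of the series differs between compounds; nearly all actives have a fitted effect of over 35% in size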
Procedure, shortened: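 1nM USP1/UAF1 + cpd, 15 min RT; start w/ Ub-Rho 150nM final; kinetic FL 480/540 nm, 6 reads q60 s. Buffer 50mM HEPES pH 7.8, 0.5mM EDTA, 1mM TCEP, 0.01% Tween-20, 0.1 mg/ml BSA.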

[6] = target: Cytochrome P450 3A4 (Homo sapiens) (UniProt P08684); experiment: qHTS Assay for Activators of Cytochrome P450 3A4 (AID 885); also: nearly all actives have a fitted effect of over 65% in size
Procedure, shortened: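 Signal was normalized against complete inhibition by 57 uM ketoconazole. The reaction used 20nM CYP3A4 with 25uM Luciferin-PPXE, 10-min compound preincubation and a 60-min NADPH-supported step at RT.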

[7] = measured here: cell count channel max response
[8] = measured here: lipid channel max response

Sequence of Cytochrome P450 3A4 (Homo sapiens) (P08684 whole entry, looked up): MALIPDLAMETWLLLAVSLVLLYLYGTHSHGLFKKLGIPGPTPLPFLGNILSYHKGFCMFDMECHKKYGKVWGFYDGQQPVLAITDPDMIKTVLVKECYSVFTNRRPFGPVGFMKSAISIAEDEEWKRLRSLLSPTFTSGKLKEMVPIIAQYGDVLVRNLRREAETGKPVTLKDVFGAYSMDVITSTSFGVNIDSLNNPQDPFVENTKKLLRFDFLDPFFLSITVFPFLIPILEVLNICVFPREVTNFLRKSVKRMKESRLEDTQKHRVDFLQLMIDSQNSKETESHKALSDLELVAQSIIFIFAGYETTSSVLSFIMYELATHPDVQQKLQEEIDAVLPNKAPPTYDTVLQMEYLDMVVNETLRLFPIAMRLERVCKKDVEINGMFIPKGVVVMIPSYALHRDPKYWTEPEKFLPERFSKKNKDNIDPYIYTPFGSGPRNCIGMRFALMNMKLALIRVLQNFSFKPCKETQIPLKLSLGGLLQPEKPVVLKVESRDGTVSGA
Sequence of Ubiquitin carboxyl-terminal hydrolase 1 (Homo sapiens) (O94782 whole entry, looked up): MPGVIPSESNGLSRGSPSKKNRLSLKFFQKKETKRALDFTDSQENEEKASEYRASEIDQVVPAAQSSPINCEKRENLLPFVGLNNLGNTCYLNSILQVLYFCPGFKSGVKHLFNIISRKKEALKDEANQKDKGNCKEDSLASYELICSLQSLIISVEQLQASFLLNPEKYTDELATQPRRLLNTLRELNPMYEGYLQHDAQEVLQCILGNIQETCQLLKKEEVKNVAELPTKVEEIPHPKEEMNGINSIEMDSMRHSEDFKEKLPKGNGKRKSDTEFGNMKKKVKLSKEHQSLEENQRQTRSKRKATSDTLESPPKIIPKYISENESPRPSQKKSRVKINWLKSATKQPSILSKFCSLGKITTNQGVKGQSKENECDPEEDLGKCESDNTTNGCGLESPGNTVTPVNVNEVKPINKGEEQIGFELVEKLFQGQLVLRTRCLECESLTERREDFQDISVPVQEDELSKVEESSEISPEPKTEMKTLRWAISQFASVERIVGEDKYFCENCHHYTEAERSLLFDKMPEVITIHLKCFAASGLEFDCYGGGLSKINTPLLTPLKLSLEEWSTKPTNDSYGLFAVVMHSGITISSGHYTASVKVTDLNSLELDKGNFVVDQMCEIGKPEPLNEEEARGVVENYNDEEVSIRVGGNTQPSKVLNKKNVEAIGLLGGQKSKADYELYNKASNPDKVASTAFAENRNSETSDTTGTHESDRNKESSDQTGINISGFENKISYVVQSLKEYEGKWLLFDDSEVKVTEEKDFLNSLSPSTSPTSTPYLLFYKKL

Row | SMILES | Potency [1] | Potency [2] | Potency [3] | activity change, negative = inhibition [4] | max response [4, 7] | max response [4, 8] | Potency [5] | Potency [6]
1 | CCOC(=O)C1C(C=C(C)C)C1(C)C (stereo not given) | inactive | inactive | inactive | 2.84% (inactive) | -1.43% | 3.02% | inactive | –
2 | NC(CO)Cc1ccccc1 (stereo not given) | inactive | inactive | – | 8.6% (inactive) | 17.3% | 29% | inactive | –
3 | CC(=O)O.CC(=O)O.[Cd] | inactive | inactive | inactive | 4.11% (inactive) | 7.92% | 9.61% | inactive | –
4 | COc1cc(C2c3cc4c(cc3C(O)C3COC(=O)C23)OCO4)cc(OC)c1O (stereo not given) | 6.31 µM (active) | inactive | – | 7.14% (inactive) | -1.69% | 6.73% | inactive | –
5 | CC(N)[C@H](O)c1ccccc1 (stereo not given in full) | inactive | inactive | inactive | 2.72% (inactive) | 12.8% | 19.5% | inactive | –
6 | COc1cc(OC)c2c(c1)OC(c1ccc(OC)c(OC)c1)C(O)C2 (stereo not given) | inactive | inactive | inactive | 10.8% (inactive) | 10.1% | 29.4% | inactive | –
7 | CNC1[C@@H](O)C(OC2C(N)C[C@H](N)[C@@H](O[C@@H]3OC(C(C)O)C(O)C(O)C3N)C2O)OC[C@]1(C)O (stereo not given in full) | 20 µM (active) | inactive | inactive | 8.52% (inactive) | 15% | 24.5% | inactive | inactive
8 | COC(=O)COc1ccc(Cl)cc1Cl | inactive | inactive | inactive | 8.24% (inactive) | 0.885% | 8.23% | inactive | –
9 | Cc1c(O)c(O)cc2c1CC=C1[C@]3(C)CC[C@]4(C)CC[C@@](C)(C(=O)O)CC4[C@]3(C)CC[C@]12C (stereo not given in full) | inactive | inactive | inactive | -4.4% (inactive) | 19.2% | 14.7% | inactive | –
10 | C=C1C2CCC3[C@@](CC[C@@H]4C(C(=O)O)CC(OC5OC(CO)C(OS(=O)(=O)O)C(OS(=O)(=O)O)C5OC(=O)CC(C)C)C[C@]34C)(C2)C1O (stereo not given in full) | inactive | inactive | inactive | 1.97% (inactive) | -12% | -7.92% | inactive | –
11 | CC(=O)OC1C(=O)[C@]2(C)C(O)CC3OC[C@]3(OC(C)=O)C2[C@@H](OC(=O)c2ccccc2)[C@]2(O)CC(O)C(C)=C1C2(C)C (stereo not given in full) | inactive | inactive | inactive | 0.522% (inactive) | 3.27% | 6.64% | inactive | –
12 | COC[C@]12CN(C=O)C3C4C(OC)C1[C@@]3(C1CC3(O)C(OC)C(O)C4(OC(C)=O)C1C3OC(=O)c1ccccc1)[C@@H](OC)CC2O (stereo not given in full) | inactive | inactive | inactive | -0.123% (inactive) | -6.49% | -7.99% | inactive | –
13 | N#C/C(=C\c1cccc(O)c1)C(=O)O | inactive | inactive | – | 5.07% (inactive) | 0.883% | 7.48% | inactive | –
14 | CC(=O)CC1CCCCN1 (stereo not given) | inactive | inactive | – | 4.86% (inactive) | 11.3% | 14.1% | inactive | –
15 | CC(N)C(O)c1ccc(O)c(O)c1 (stereo not given) | inactive | inactive | – | 9.23% (inactive) and 2.97% (inactive) | 10.7% and 5.9% | 23.4% and 5.16% | inactive | –
16 | CC1O[C@@H](OC2CC[C@@]3(C=O)C4CC[C@]5(C)C(C6=CC(=O)OC6)CC[C@@]5(O)C4CC[C@]3(O)C2)C(O)C(O)C1O (stereo not given in full) | inactive | inactive | – | 2.77% (inactive) | -0.564% | 4.22% | inactive | –
17 | CCN1C[C@]2(COC)C(O)C[C@H](OC)[C@@]34C5C[C@]6(O)C(OC)C(O)[C@](OC(C)=O)(C5C6OC(=O)c5ccccc5)C(C(OC)C23)C14 (stereo not given in full) | inactive | inactive | – | 4.84% (inactive) | 13.6% | 24% | inactive | –
18 | CC1(C)N([O-])[N+](=O)C1(C)Br (stereo not given) | inactive | inactive | – | 1.13% (inactive) | -4.64% | -5.74% | inactive | –
19 | C[C@]12CCC(=O)C=C1CCc1ccc(O)cc12 | 25.1 µM (active) | inactive | inactive | -0.872% (inactive) | -10.5% | -4.41% | inactive | inactive
20 | COc1cc(C2c3cc4c(c(O)c3CC3COC(=O)C32)OCO4)cc(OC)c1OC (stereo not given) | 1 µM (active) | inactive | inactive | 3.6% (inactive) | 11.9% | 14.5% | inactive | inactive
21 | CNC(=O)O/N=C(/C)SC | inactive | inactive | inactive | 3.26% (inactive) | 16.3% | 20.1% | inactive | –
22 | CC1=C2CCC3C4CCC(=O)[C@@]4(C)CCC3[C@]2(C)CCC1=O (stereo not given in full) | 5.01 µM (active) | inactive | inactive | 7.19% (inactive) | 5.35% | 8.56% | inactive | inactive
